# Measurements published in PubChem BioAssay (NCATS).
# Several values for one entry are separate records, joined by “and”; a condition that tells them apart may be missing. Equal entries are not always repeated.
# Experiment: qHTS profiling of the MIPE4 collection as inhibitors of Plasmodium falciparum (DD2) proliferation (AID 743345)
# Conditions: P. falciparum Dd2 in erythrocytes, SYBR Green DNA, 72 h; at 28.5 µM (top of the series) unless noted
# Text: Plasmodium falciparum is a virulent malarial parasite that kills 1-2 million people worldwide each year. Transmitted by mosquitoes, the sporozoite form of the parasite enters the blood stream to infect hepatocytes, where they become merozoites that infect red blood cells (erythrocytes). Within erythrocytes, merozoites begin a […] cycle of growth and division, after which the parasite is released to infect new red blood cells. Gametocytes, which form within erythrocytes as well, circulate in the bloodstream and are ingested by the mosquito, thereby completing the life cycle. To profile malarial isolates for differential chemical responses and to identify inhibitors of malarial growth, an assay that measures P. falciparum growth and replication within erythrocytes was employed. This assay uses a DNA binding fluorescent dye (SYBR Green) to detect parasite DNA following cell lysis. Because mature erythrocytes lack DNA, only Plasmodium-derived DNA is detected.
# The SYBR Green viability assay was adapted from a method described previously (Plouffe et al., 2008). For screening 3 ul culture medium was dispensed into 1536 well black clear bottom plates (Aurora Biotechnologies) using a Multidrop Combi (Thermo Fisher Scientific Inc.), 23 nL compounds in DMSO were added by a pin tool (Kalypsys), and 5 ul of erythrocytes infected with P. falciparum (0.3% parasitemia, 2.5% hematocrit final concentration) were added. The plates were incubated at 37 C in a humidified incubator in 5% CO2 for 72 h, and 2 ul lysis buffer (20 mM Tris HCl, 10 mM EDTA, 0.16% saponin, 1.6% triton X, 10X SYBR Green I supplied as 10,000X […] by Invitrogen) was added to each well. The plates were mixed for 25 sec with gentle shaking and incubated overnight at room temperature in the dark. The following morning, fluorescence intensity at 485(14) nm excitation and 535(25) nm emission wavelengths was measured on an EnVision (Perkin Elmer) plate reader. Plate reads were normalized relative to the control inhibitor (0.29 uM artemisinin) and vehicle (DMSO) wells present on each plate and then corrected by an algorithm using vehicle-only control plates at the beginning and end of the compound plate stack.
row,Structure (SMILES),"parasite growth remaining, % of DMSO control (lower = more inhibition)"
1,CCOc1cc(C(=O)Nc2ccc(Cl)c(-c3nc4ccccc4[nH]3)c2)cc(OCC)c1OCC,58.5%
2,CCN(CC)CCCC(C)Nc1nc(C)cc(Nc2ccc3nc(C)cc(N)c3c2)n1 (stereo not given),21.1%
3,O=c1[nH]c(-c2ccc(C(F)(F)F)cc2)nc2c1CSCC2,93.9%
4,N[C@@H]1CONC1=O,120%
5,Cc1ccc(-n2nc(C(C)(C)C)cc2NC(=O)Nc2ccc(OCCN3CCOCC3)c3ccccc23)cc1,84.5%
6,Cc1c(CN2CCN(C(=O)C(C)C)CC2)sc2c(N3CCOCC3)nc(-c3cnc(N)nc3)nc12,25.7%
7,Cc1cc(-c2ccc(CC(=O)Nc3ccc(-c4cccnc4)cc3)cc2)ccn1,95.7%
8,NS(=O)(=O)c1cc2c(cc1Cl)NC=NS2(=O)=O,91.5%
9,CNC(=O)c1ccc(N2C(=S)N(c3ccc(C#N)c(C(F)(F)F)c3)C(=O)C2(C)C)cc1F,86.3%
10,CC(C)(N)C(=O)N[C@H](COCc1ccccc1)C(=O)N1CCC2(CC1)CN(S(C)(=O)=O)c1ccccc12,10.9%
11,Cc1ccc(NC(=O)c2cccc(C(C)(C)C#N)c2)cc1Nc1ccc2ncn(C)c(=O)c2c1,39.9%
12,CCC(C)n1ncn(-c2ccc(N3CCN(c4ccc(OC[C@H]5CO[C@](Cn6cncn6)(c6ccc(Cl)cc6Cl)O5)cc4)CC3)cc2)c1=O (stereo not given in full),8.47%
13,NC(=O)C1CCCc2c1[nH]c1ccc(Cl)cc21 (stereo not given),112%
14,COc1ccc([C@@H]2CC(=O)c3c(O)cc(O[C@@H]4O[C@H](CO[C@@H]5O[C@@H](C)[C@H](O)[C@@H](O)[C@@H]5O)[C@@H](O)[C@H](O)[C@@H]4O)cc3O2)cc1O,90.3% and 85.6%
15,COCC(=O)NCC=Cc1ccc2ncnc(Nc3ccc(Oc4ccc(C)nc4)c(C)c3)c2c1,70.2%
16,CCCc1nn(C)c2c(=O)[nH]c(-c3cc(S(=O)(=O)N4CCN(C)CC4)ccc3OCC)nc12,17.2%
17,CCN(CC)CCCC(C)Nc1ccnc2cc(Cl)ccc12 (stereo not given),10.1%
18,COc1ccc(CCN2CCN(CCCc3ccccc3)CC2)cc1OC,95.6%
19,CC(=O)NC(C)c1ccc(Oc2ccc(OC(C)C)cc2)cc1 (stereo not given),10.5%
20,COCCNCCCn1c(C(=O)CF)c(-c2ccc(C)cc2)c2c(N)ncnc21,85.3%

row,Structure (SMILES),"parasite growth remaining, % of DMSO control (lower = more inhibition)"
1,NCCc1ccc(O)c(O)c1,20.2%
2,NNCCc1ccccc1,24.6%
3,O=C(O)COCCN1CCN(C(c2ccccc2)c2ccc(Cl)cc2)CC1 (stereo not given),104%
4,NC(=O)c1ccc(-c2nc(-c3ccc4c(c3)OCCO4)c(-c3ccccn3)[nH]2)cc1,18.9%
5,CC(c1cc2ccccc2s1)N(O)C(N)=O (stereo not given),98.2%
6,O=C(O)CCc1ccc(NCc2cccc(Oc3ccccc3)c2)cc1,87.8%
7,CCc1cncnc1N1CCN(Cc2nc3ccc(C(F)(F)F)cc3[nH]2)CC1,33%
8,C#Cc1cccc(Nc2ncnc3cc(OCCOC)c(OCCOC)cc23)c1,50.4%
9,OCCC#Cc1nc(-c2ccc(F)cc2)c(-c2ccncc2)n1CCCc1ccccc1,21.2%
10,Cc1ccc(N(CC2=NCCN2)c2cccc(O)c2)cc1,92.8%
11,COc1ccc(CC2=NN3C([C@@H](CCc4ccccc4)[C@@H](C)O)=NC(C)C3C(=O)N2)cc1OC (stereo not given in full),99.9%
12,CCc1cc(Nc2nccc(-c3c(-c4ccc(OC)c(C(=O)Nc5c(F)cccc5F)c4)nc4ccccn34)n2)c(OC)cc1N1CCC(N2CCN(S(C)(=O)=O)CC2)CC1,6.42%
13,CCOC(=O)N1CCC(=C2c3ccc(Cl)cc3CCc3cccnc32)CC1,56.2%
14,CNC(=O)c1ccc(C)c(-n2c(C)cc(OCc3ccc(F)cc3F)c(Br)c2=O)c1,84.9%
15,C[C@@H]1CN(Cc2ccc(F)cc2)[C@@H](C)CN1C(=O)c1cc2c(C(=O)C(=O)N(C)C)cn(C)c2cc1Cl,83.2%
16,CCCCCCCc1ccc(CCc2cccc(O)c2C(=O)O)cc1,99.9%
17,CCc1ccc(CCOc2ccc(CC3SC(=O)NC3=O)cc2)nc1 (stereo not given),90.1%
18,N=c1nc(N2CCCCC2)cc(N)n1O,33.6%
19,COc1c(Cl)cc2c([nH]c3cnccc32)c1NC(=O)c1cccnc1C,72.7%
20,CC(C)OC(=O)C1=CN(C(=O)c2ccc(F)c(F)c2)CC(C)(C)c2c1[nH]c1ccccc21,44.6%
